Measured values as given in the supplement of paper PMC11732987, “Enantioselective OTUD7B fragment discovery through chemoproteomics screening and high-throughput optimisation” (Communications Chemistry, 2025).

Legend:
Assay in all cases: log2 ratio of Biotin-Ahx-Ub-VS probe labelling (fragment/DMSO); higher = less target engagement (more negative = stronger competition), active = hit call of the paper (q ≤ 0.05, log2 ratio ≤ -1)
Conditions in all cases: compound concentration: 200 uM; treatment time: 3 h
USP42 = biological target: T1, USP42 (UniProt Q9H9J4)
T1 sequence (whole entry): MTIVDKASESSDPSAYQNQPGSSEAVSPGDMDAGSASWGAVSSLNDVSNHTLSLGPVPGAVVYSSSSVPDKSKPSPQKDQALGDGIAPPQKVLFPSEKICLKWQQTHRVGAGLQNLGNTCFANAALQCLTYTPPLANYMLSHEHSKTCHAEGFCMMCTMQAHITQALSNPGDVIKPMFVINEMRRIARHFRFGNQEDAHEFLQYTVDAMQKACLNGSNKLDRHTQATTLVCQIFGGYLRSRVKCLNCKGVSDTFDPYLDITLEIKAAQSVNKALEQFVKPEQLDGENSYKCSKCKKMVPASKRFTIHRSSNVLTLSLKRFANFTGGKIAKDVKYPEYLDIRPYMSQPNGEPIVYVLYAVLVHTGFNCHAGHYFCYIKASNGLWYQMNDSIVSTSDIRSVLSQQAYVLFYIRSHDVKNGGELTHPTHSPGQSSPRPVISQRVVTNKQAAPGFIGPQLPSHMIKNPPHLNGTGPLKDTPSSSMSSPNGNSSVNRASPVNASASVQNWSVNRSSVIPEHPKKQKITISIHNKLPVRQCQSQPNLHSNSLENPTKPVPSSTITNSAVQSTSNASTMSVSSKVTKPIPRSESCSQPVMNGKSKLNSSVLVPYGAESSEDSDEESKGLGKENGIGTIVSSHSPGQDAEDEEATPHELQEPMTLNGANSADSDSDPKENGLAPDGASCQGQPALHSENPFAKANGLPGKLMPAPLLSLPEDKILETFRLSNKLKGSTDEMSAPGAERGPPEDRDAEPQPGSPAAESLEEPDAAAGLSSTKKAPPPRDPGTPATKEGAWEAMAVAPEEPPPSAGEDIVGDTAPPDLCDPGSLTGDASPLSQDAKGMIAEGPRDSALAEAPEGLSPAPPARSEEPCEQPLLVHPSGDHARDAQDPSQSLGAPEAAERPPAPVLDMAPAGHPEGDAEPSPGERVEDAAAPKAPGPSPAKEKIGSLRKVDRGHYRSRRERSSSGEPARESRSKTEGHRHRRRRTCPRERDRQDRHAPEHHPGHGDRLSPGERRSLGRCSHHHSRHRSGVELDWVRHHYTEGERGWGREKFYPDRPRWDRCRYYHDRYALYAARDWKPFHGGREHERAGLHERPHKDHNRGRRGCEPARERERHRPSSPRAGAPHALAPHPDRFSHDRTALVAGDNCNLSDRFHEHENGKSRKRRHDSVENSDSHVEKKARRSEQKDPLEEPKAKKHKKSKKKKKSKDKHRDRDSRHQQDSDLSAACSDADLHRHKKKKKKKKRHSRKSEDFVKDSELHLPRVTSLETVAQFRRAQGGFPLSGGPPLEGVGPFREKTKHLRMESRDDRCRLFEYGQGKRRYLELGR
Method in brief: (§1)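 Triplicate samples of HEK293T lysate, 495 µg each, received fragment at 200 µM or vehicle for 3 h, followed by Biotin-Ahx-Ub-VS (0.5 µM final) for 1 h. After NeutrAvidin enrichment of labelled DUBs and LysC/trypsin digestion, peptides were run by diaPASEF LC-MS/MS. The values are average log2 fragment/vehicle ratios from global-median-normalised Spectronaut label-free quantities, tested by unpaired t-test on proteins having ≥2 unique peptides.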

USP46 = USP46 (UniProt P62068)
Method in brief: as §1

USP47 = biological target: T2, USP47 (UniProt Q96K76)
T2 sequence (whole entry): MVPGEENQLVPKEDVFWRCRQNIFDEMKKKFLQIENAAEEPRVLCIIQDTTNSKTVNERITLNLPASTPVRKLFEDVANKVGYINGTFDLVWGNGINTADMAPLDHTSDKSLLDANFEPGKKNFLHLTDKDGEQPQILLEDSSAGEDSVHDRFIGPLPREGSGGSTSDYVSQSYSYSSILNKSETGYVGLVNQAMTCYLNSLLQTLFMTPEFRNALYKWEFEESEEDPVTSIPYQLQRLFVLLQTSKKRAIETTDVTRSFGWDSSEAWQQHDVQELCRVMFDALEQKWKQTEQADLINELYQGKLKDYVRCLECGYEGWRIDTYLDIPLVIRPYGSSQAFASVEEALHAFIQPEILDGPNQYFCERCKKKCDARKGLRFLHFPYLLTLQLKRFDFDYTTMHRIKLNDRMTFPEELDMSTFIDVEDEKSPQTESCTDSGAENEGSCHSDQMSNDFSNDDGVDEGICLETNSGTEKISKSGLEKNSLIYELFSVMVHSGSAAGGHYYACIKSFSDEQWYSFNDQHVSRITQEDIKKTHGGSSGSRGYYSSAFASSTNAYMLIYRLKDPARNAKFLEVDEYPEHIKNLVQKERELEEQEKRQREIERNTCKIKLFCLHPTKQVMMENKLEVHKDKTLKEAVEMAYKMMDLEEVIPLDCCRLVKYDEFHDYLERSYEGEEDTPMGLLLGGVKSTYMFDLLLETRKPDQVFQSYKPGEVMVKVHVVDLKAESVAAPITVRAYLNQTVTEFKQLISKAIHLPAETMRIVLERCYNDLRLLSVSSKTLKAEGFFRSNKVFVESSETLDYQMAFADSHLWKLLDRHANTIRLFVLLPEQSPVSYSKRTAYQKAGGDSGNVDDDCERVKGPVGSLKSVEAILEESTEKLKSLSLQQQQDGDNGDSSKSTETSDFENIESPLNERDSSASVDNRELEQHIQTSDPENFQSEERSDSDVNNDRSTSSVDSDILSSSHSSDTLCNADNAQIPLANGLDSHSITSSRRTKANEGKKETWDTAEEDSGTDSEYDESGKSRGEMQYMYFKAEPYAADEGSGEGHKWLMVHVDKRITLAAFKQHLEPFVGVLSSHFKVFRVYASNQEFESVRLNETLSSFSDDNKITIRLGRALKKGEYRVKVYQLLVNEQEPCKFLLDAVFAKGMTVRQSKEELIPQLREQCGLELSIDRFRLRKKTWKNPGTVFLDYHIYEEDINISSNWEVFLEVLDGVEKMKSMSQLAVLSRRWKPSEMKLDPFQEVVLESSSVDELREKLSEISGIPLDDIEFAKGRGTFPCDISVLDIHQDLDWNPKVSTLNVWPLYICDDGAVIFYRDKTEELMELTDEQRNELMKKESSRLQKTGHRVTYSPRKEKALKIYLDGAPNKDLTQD
Method in brief: as §1

USP48 = biological target: T3, USP48 (UniProt Q86UV5)
T3 sequence (whole entry): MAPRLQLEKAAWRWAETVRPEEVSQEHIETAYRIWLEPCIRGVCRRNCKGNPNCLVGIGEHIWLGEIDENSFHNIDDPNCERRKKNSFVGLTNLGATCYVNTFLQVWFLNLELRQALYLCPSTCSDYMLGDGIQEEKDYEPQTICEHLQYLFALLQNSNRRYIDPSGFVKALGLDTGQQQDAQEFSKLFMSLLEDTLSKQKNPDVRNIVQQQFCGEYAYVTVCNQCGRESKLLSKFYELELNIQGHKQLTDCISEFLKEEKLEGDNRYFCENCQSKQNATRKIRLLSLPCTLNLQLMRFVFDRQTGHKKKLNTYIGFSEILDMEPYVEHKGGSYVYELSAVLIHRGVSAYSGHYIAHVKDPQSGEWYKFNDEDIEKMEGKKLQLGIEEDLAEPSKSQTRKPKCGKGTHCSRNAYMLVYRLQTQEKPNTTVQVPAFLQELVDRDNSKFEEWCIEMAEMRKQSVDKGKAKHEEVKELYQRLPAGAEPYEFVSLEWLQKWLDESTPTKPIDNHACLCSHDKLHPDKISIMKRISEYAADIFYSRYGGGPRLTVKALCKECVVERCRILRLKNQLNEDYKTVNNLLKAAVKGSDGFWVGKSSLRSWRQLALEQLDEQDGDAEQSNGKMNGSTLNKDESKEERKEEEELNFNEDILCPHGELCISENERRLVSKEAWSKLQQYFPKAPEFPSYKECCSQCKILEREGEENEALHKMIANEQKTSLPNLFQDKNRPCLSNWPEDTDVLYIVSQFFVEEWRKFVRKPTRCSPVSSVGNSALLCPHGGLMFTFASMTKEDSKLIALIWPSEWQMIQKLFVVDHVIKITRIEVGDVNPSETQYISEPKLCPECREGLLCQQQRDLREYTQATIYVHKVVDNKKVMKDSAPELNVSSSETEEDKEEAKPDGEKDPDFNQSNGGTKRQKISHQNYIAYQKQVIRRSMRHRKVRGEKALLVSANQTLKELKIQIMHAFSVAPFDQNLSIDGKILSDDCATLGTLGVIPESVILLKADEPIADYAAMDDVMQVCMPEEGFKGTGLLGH
Method in brief: as §1

USP5 = biological target: T4, USP5 (UniProt P45974)
T4 sequence (whole entry): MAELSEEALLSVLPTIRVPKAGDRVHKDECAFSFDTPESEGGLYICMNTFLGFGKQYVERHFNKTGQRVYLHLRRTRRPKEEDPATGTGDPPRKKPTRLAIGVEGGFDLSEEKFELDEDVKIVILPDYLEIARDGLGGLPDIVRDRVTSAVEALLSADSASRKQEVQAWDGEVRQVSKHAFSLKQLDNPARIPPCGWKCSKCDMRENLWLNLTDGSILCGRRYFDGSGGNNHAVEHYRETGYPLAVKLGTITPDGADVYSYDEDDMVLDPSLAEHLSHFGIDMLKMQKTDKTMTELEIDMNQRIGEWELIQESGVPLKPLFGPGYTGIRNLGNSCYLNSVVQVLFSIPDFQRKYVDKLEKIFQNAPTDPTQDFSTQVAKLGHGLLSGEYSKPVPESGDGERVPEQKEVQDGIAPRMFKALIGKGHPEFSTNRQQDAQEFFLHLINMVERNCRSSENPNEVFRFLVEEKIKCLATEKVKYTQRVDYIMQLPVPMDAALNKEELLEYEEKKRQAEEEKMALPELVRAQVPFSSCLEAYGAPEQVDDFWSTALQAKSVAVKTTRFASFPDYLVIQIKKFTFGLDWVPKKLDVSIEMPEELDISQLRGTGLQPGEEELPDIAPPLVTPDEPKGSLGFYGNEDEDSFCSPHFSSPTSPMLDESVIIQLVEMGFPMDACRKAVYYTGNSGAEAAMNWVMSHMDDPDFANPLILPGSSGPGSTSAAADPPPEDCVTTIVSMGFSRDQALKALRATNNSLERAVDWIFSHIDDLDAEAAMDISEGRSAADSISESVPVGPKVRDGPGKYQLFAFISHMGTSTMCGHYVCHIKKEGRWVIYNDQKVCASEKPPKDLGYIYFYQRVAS
Method in brief: as §1

USP54 = USP54 (UniProt Q70EL1)
Method in brief: as §1

USP7 = USP7 (UniProt Q93009)
Method in brief: as §1

USP8 = biological target: T5, USP8 (UniProt P40818)
T5 sequence (whole entry): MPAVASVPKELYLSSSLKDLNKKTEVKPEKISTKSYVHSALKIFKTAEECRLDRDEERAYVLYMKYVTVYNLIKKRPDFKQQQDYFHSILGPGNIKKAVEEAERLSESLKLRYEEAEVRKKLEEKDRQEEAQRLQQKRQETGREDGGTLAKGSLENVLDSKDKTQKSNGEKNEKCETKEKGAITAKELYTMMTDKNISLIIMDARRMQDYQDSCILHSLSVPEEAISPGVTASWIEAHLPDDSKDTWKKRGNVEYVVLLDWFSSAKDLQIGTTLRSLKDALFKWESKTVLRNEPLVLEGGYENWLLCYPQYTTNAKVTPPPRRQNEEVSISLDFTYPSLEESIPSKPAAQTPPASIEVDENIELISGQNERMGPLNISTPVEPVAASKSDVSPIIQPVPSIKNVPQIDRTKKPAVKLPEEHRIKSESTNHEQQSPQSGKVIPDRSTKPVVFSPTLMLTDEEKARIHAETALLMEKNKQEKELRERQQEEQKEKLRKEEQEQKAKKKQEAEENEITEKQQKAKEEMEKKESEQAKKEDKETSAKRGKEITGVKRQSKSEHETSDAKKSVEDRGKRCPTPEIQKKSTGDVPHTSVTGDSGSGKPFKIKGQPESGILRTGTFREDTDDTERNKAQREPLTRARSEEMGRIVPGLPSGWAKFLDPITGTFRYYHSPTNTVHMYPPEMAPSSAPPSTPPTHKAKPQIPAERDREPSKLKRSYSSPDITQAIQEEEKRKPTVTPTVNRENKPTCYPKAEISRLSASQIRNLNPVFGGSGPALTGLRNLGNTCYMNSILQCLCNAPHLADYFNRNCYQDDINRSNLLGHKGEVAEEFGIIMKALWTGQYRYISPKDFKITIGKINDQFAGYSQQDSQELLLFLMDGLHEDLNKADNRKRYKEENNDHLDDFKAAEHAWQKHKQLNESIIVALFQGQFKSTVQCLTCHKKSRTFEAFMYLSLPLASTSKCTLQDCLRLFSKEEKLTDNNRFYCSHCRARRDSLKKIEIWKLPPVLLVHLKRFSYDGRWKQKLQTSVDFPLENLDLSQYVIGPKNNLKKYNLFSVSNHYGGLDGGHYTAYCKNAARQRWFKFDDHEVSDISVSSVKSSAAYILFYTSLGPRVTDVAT
Method in brief: as §1

USP9X = USP9X (UniProt Q93008)
Method in brief: as §1

UniProt O00487 = biological target: UniProt O00487
Method in brief: as §1

Measured: log2 ratio of Biotin-Ahx-Ub-VS probe labelling

Chain of USP46 (P62068 whole entry): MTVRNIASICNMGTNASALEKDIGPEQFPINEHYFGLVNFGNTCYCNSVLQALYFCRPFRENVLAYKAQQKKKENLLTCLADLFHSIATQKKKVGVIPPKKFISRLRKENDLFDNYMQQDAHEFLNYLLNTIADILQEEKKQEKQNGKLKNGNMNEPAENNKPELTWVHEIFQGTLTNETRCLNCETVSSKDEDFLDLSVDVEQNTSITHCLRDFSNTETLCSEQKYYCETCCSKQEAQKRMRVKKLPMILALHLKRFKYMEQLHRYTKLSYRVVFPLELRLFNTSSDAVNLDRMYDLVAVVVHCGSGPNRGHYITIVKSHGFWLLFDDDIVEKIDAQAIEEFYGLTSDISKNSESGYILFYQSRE
Chain of UniProt O00487 (O00487 whole entry): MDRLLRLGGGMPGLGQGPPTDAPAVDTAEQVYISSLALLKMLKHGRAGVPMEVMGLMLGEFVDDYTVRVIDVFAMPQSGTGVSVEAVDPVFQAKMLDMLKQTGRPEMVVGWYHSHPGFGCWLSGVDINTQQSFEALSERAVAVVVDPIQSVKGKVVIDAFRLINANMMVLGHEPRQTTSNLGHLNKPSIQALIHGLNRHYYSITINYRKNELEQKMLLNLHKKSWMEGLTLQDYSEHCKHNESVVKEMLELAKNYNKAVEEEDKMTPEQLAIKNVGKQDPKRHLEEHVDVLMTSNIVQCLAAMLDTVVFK
Chain of USP54 (Q70EL1 whole entry): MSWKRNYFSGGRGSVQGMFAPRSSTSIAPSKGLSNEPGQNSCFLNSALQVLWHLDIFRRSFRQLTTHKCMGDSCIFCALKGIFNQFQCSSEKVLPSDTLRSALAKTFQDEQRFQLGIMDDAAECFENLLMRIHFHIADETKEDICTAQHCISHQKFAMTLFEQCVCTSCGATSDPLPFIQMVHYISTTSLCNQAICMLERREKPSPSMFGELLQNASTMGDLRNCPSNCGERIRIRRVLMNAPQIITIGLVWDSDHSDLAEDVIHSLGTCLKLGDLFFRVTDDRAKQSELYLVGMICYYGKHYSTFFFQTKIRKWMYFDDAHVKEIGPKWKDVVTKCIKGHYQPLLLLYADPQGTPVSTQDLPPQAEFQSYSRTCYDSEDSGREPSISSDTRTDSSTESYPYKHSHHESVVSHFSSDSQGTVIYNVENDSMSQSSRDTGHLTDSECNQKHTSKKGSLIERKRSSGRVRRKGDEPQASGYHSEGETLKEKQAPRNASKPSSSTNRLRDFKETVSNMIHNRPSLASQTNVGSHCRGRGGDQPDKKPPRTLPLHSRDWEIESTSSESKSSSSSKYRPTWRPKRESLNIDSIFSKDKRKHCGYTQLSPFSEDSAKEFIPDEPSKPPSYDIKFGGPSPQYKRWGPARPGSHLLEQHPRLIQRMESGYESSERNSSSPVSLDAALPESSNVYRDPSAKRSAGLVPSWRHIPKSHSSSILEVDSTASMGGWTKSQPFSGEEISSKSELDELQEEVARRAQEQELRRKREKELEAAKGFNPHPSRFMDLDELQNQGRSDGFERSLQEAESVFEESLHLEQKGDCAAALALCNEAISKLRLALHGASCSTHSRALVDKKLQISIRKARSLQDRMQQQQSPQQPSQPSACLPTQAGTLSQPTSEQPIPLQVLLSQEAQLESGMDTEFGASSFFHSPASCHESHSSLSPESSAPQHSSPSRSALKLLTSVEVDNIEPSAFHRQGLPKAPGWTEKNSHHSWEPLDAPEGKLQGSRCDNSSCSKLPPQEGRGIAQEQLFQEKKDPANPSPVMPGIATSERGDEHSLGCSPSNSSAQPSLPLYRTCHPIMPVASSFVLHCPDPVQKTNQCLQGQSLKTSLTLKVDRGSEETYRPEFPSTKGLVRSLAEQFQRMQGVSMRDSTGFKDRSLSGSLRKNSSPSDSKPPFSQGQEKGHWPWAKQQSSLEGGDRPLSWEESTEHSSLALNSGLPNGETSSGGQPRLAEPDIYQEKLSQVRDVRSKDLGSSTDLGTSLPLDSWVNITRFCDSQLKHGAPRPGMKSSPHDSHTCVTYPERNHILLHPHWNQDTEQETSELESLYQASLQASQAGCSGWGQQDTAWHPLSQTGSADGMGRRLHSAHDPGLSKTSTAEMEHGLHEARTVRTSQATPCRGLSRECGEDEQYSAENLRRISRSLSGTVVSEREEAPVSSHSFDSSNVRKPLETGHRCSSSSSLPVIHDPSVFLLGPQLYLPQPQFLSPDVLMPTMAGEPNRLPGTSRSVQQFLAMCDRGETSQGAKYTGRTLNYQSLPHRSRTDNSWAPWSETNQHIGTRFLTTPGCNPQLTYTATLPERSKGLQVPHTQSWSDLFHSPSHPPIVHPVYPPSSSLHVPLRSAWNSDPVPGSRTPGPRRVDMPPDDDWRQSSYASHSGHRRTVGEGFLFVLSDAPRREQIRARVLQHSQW
Chain of USP9X (Q93008 whole entry): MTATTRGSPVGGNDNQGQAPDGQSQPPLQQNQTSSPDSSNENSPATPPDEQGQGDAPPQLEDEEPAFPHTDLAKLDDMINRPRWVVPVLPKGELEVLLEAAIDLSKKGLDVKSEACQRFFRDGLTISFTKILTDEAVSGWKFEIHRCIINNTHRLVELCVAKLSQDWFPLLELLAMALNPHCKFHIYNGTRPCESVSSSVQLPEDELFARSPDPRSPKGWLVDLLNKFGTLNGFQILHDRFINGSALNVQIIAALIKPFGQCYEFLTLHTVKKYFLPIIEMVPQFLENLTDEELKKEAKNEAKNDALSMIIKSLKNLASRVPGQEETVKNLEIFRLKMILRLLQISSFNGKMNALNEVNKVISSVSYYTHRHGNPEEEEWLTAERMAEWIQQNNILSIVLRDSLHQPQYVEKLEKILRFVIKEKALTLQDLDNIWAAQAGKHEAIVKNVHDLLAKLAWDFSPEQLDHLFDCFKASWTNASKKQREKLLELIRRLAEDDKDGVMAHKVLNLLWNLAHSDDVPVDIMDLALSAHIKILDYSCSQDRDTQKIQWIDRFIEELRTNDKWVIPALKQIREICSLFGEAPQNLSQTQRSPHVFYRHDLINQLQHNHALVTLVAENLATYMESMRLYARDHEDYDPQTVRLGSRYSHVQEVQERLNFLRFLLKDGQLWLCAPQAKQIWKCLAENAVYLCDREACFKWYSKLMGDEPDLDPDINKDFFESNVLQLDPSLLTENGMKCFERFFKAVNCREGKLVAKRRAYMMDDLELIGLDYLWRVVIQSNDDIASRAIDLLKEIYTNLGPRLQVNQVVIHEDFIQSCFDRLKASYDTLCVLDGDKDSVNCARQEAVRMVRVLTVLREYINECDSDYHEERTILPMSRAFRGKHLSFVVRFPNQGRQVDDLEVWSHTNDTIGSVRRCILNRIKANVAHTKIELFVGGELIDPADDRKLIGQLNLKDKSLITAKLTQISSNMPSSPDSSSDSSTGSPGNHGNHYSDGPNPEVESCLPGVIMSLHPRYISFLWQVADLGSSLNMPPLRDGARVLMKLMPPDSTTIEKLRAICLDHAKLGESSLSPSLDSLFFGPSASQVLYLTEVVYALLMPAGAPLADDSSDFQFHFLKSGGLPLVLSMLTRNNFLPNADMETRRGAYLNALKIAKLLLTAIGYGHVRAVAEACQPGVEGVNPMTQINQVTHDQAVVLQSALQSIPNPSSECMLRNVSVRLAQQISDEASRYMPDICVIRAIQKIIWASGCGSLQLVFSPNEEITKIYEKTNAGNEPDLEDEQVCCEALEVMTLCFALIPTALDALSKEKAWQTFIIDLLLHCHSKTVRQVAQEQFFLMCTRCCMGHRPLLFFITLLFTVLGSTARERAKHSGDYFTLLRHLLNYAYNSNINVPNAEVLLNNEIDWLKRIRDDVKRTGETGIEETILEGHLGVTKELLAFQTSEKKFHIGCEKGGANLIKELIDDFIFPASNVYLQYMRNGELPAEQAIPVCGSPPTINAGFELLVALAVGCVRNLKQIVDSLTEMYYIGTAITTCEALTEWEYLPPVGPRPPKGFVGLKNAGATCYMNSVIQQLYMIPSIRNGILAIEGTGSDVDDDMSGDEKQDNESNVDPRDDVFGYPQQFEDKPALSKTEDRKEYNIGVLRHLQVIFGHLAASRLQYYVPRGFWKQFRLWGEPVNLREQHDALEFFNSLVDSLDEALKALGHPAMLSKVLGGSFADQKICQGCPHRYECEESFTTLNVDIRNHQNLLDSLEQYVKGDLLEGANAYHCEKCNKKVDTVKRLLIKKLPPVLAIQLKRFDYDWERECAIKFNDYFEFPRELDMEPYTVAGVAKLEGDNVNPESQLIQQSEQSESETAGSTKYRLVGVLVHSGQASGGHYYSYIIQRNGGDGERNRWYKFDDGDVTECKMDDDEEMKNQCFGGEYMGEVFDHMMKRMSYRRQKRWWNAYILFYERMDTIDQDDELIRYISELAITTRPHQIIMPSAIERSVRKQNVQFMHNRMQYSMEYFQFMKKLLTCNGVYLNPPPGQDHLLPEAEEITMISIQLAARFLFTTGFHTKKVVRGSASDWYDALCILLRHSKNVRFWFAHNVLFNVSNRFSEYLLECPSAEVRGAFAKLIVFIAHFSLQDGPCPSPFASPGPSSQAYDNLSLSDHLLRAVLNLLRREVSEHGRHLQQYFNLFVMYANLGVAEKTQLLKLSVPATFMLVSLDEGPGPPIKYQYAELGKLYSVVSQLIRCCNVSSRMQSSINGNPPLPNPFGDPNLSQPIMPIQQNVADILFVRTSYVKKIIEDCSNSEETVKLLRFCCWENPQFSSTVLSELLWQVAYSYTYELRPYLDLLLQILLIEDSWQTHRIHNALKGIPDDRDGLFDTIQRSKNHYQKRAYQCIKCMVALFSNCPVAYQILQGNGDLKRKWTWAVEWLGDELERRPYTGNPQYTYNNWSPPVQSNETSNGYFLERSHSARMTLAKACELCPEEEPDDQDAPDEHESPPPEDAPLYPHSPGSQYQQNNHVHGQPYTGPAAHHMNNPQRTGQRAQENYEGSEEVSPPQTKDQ

Cl.O=C(CCl)N1CCc2ncncc2C1
inactive: USP42 0.0472 | USP46 -0.292 | USP47 -0.409 | USP48 -0.0378 | USP5 -0.0354 | USP54 0.253 | USP7 -0.411 | USP8 -0.218 | USP9X -0.425 | UniProt O00487 -0.0759
